# Sampled rows, rich in hits. Any-hit rate of the full collection: about 19%.
# HT1080 IDH1KD tx: toxicity to HT-1080 IDH1 knockdown cells (counter line) | HT-1080 IDH1 knockdown viability, ATP luminescence, 48 h | Potency, µM (titrated, usually from 46.1 µM), without a hit: top-dose activity, negative = toxicity, hits mostly cytotoxic | hit rate 2% among 360,000 | AID 686971;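 also: potency is read from the fitted curve at half-maximal effect; 0% = DMSO wells and -100% = cell-free medium wells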
#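 IDH1KD HT-1080 cells, 750/well, RPMI + 5% FBS; compound pinned after 2 h settling; 48 h, 37 °C; CellTiter-Glo luminescence; % activity normalised to DMSO and no-cell wells; curves fitted, classed by r2 and efficacy.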
# DT40 TDP1 no CPT: qHTS for Inhibitors of human tyrosyl-DNA phosphodiesterase 1 (TDP1): qHTS in cells in absence of CPT; DT40 Tdp1-/- hTDP1 cells, no CPT, ATP luminescence, 48 h; AID 686978, 2013; hit rate 15% among 420,000; Potency, µM (doses to about 46.2 µM), without a hit: top-dose activity change, negative = growth inhibition, actives largely listed as inhibitors; also: potency is read from the fitted curve at half-maximal effect; nearly all actives have a fitted effect of over 55% in size
#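 DT40 Tdp1-/-;hTDP1 cells, no CPT (DMSO vehicle only), 400 cells/well; compounds pin-transferred; ≥48 hr, 37 °C; CellTiter-Glo 30 min RT dark, luminescence read.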
# ELG1 DNA repair: blocks ELG1-dependent DNA repair in HEK293T cells; hit rate 2.3% among 330,000; Potency, µM (series often up to 46.1 µM), without a hit: top-dose activity change, negative = inhibition, hits mostly inhibitors; HEK293T ELG1-luciferase reporter, luminescence, 16 h; DNA damage induced by 5-fluorouridine; also: potency is read from the fitted curve at half-maximal effect; nearly all actives have a fitted effect of over 55% in size
#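 In this reporter screen, reduction of luminescence relative to DMSO vehicle indicated activity. Compounds and 5-fluorouridine were added together to 2,000 cells per well, incubated for 16 hr at 37 °C, then developed with ONE-Glo.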
# IL-1B inflam inh: inhibitors of inflammasome signaling (IL-1 beta secretion). THP-1 LPS/ATP IL-1B secretion, AlphaLISA, 16 h; hits give low values. activity change, % at 57.5 µM. hit rate 4.7% among 360,000; in the data active = activity change below about -50%; inconclusive = mostly about -30% to -49%
#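 THP-1 cells pretreated 1 hr with compounds (up to 57.5 uM final), then stimulated with LPS (250 ng/mL final) plus ATP (1.25 mM final); secreted IL-1B measured by AlphaLISA after 16 hr, decreased signal indicating inhibition.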
# DT40 TDP1 CPT: DT40-hTDP1 cell growth loss with CPT; chicken DT40 Tdp1-/-;hTDP1 cells + 20 nM CPT, ATP luminescence, 48 h; Potency, µM (top dose mostly 46.2 µM), inactives show top-dose activity change, negative = growth inhibition, most hits filed as inhibitors; hit rate 12% among 420,000; AID 686979; also: potency is read from the fitted curve at half-maximal effect; nearly all actives have a fitted effect of over 55% in size
#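 Chicken DT40 Tdp1-/- cells stably complemented with human TDP1 were seeded at 400 cells/well in medium containing 20 nM camptothecin, exposed to pin-transferred compounds, and grown at 37 °C for at least 48 hr. Viability was read as ATP luminescence.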
# HT1080NT lethal: kills 2HG-producing HT-1080-NT fibrosarcoma cells; HT-1080-NT fibrosarcoma viability, CellTiter-Glo ATP luminescence, 48 h; Potency, µM (top dose mostly 46.1 µM), inactives show at the top dose activity, negative = less viability, hits mostly cytotoxic; hit rate 1.6% among 360,000;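 also: NT is the 2HG producing partner of a matched IDH1 knockdown line; potency is read from the fitted curve at half-maximal effect; 0% = DMSO-treated cells and -100% = media-only wells without cells; nearly all actives have a fitted effect of over 55% in size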
#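 Fibrosarcoma NT cells, 750 per well in 5% FBS RPMI, were exposed to compound for 48 hours. Viability: CellTiter-Glo luminescence.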
# Active calls of the source: *; ? = inconclusive; . = no result shown; [ ] = remark or other dose. Unless noted, calls follow the shape of the dose curve; as a rule, active = well fitted curve in the direction sought with a large enough effect; inconclusive = small, poorly fitted or top-dose-only effect, or another doubt; inactive = no such curve, though single readings can be large; an effect the other way counts as inactive or inconclusive. Unless noted, % is scaled to controls: 0 for no effect and ±100 for the full control effect.
SMILES,HT1080 IDH1KD tx,DT40 TDP1 no CPT,ELG1 DNA repair,IL-1B inflam inh,DT40 TDP1 CPT,HT1080NT lethal
O=C(N/N=C/c1ccccc1Cl)c1ccncc1,-4.6%,-13.2%,3.8%,-9.8,0.2%,-3.7%
C=CCn1c(Sc2ncc([N+](=O)[O-])s2)n[nH]c1=O,5.17µM*,0.92µM*,-1.2%,-102.9*,0.411µM*,5.8µM*
COc1cccc(NC(=O)C2CCCN(S(=O)(=O)c3cccc4nonc34)C2)c1 (stereo unspecified),-2.9%,-21.7%,?,18.1,-18.9%,-17.7%
COc1cccc(N2CCN(C(=O)c3cccc(S(=O)(=O)N4CCCC4)c3)CC2)c1,-3.4%,?,.,22.9,-2.0%,-1.0%
Cc1ccc(-c2nc(C(=O)NCCCN3CCOCC3)cc3c2[nH]c2ccccc23)cc1,-13.9%,3.26µM*,?,-52.0*,3.26µM*,-9.0%
Cc1ccc(-c2nn(C)c(=O)c3ccccc23)cc1S(=O)(=O)NCCCN(C)C,.,0.0%,.,.,1.1%,.
COc1ccc(-c2nc(CS(=O)CC(=O)NCc3ccccc3OC)c(C)o2)cc1 (stereo unspecified),.,-22.4%,.,.,-10.9%,.
CCCc1ccc2oc(C(=O)N3CCN(C4CCS(=O)(=O)C4)CC3)c(C)c2c1 (stereo unspecified),-14.2%,?,-4.3%,-4.8,-10.3%,-10.4%
O=C(/C=C/Sc1ccccc1)c1ccccc1,5.62µM*,5.17µM*,-24.6%,-103.7*,5.8µM*,2.82µM*
COc1cc(OC)cc(C(=O)Nc2nnc(SCC(=O)NCc3ccco3)s2)c1,0.1%,7.4%,21.4%,7.8,-24.3%,-0.9%
C/C=C/c1cnc2c(c1)C(=O)N([C@@H](C)CO)C[C@H](C)[C@@H](CN(C)S(=O)(=O)c1ccc(C)cc1)O2,2.7%,23.1µM*,.,-10.9,23.1µM*,-2.8%
Cc1sc2nc(-c3ccncc3)[nH]c(=O)c2c1-c1ccccc1,.,.,1.1%,.,.,.
C[N+](C)(C)CCOP(=O)([O-])OP(=O)(O)OCC1OC(n2ccc(N)nc2=O)C(O)C1O (stereo unspecified),.,2.5%,.,.,-6.8%,.
CCOc1ccc(Nc2cc(C)nc(-n3nc(C)cc3C)n2)cc1,0.411µM*,0.581µM*,?,12.1,0.461µM*,?
CCN(CC)CCOC(=O)c1ccc(NC(=O)CCCN2C(=O)S/C(=C/c3ccc(OC)cc3)C2=S)cc1,11.6µM*,20.6µM*,1.0%,-69.0*,?,?
COc1ccccc1C(=O)Nc1cccc(C(=O)OCc2cc(=O)n3ccsc3n2)c1,.,-18.8%,.,.,-20.1%,.
CCCCOc1ccc(/C=C/C2=CC(C)(C)NC(=S)N2)cc1OCC,?,13µM*,-14.7%,?,?,-26.0%
Cc1ccc(C(=O)NC(=S)N2CCN(C)CC2)cc1,-3.0%,2.7%,?,21.6,-2.1%,-6.8%
CC(C)(C)CC(C)(C)NC(=O)CSCC(=O)Nc1ccc2ccccc2c1,-0.8%[9.24 µM],?,10.3%,-94.3*,18.4µM*,15.8µM*
Cc1cccc(C)c1N(CC(=O)NCc1ccccc1)C(=O)c1csnn1,9.1%,-1.1%,9.9%,-19.6,7.2%,-1.1%
COc1ccccc1OCCn1cc(C(=O)c2ccco2)c2ccccc21,-14.0%,18.4µM*,?,-18.3,?,-14.9%
COc1ccc(-c2nnc(-c3cccnc3)o2)cc1OC,-3.0%,?,9.9%,-24.0,11.6µM*,2.6%
CC[C@H](C)C(C(=O)N1CCN(C(=O)OC(C)(C)C)CC1)n1cc(C(CC(C)C)NC(=O)OC(C)(C)C)nn1 (stereo partly specified),5.1%,?,?,-4.4,23.1µM*,6.7%
CC(=O)c1ccccc1C(=O)N1CCCC(C(=O)c2ccc(C(F)(F)F)cc2)C1 (stereo unspecified),-6.7%,23.1µM*,?,15.9,23.1µM*,1.6%
COc1ccc(S(=O)(=O)NC2CCCCCC2)cc1C(N)=O,-4.6%,2.0%,-6.5%,-3.6,-19.0%,2.9%
SMILES,HT1080 IDH1KD tx,DT40 TDP1 no CPT,ELG1 DNA repair,IL-1B inflam inh,DT40 TDP1 CPT,HT1080NT lethal
Cc1cc(OCC(=O)Nc2ccc(Br)cc2)cc2c1C(=O)CC(C)(C)O2,-3.1%,23.1µM*,14.6µM*,-81.3*,29.1µM*,-16.2%
Cn1c(=O)oc2cc(S(=O)(=O)N3CCCC(C(=O)NC4CCCc5ccccc54)C3)ccc21 (stereo unspecified),1.8%,?,2.91µM*,11.6,?,-1.3%
COc1ccc2[nH]cc(CCNc3ncncc3-c3ccccc3Cl)c2c1,.,?,.,.,23.1µM*,.
CC(C)NC(=O)N1CC[C@@]2(CCCN(C(=O)c3cc(C(F)(F)F)cc(C(F)(F)F)c3)C2)C1,.,-25.1%,.,.,7.0%,.
O=C(CC1NCCc2ccccc21)Nc1ccccc1 (stereo unspecified),4.0%,4.4%,?,-7.6,3.1%,-18.2%
Cc1ccc(Nc2nc(NCCO)nc3c2cnn3C)cc1Cl,-0.6%,14.6µM*,?,8.8,20.6µM*,-9.7%
CCCOc1ccc(-c2nc(C#N)c(NCCCn3ccnc3)o2)cc1,?,18.4µM*,?,?,?,?
CCN(CC)S(=O)(=O)c1ccc(/C=C/C(=O)N(c2ccccn2)C2CCCCC2)cc1,-8.8%,11.6µM*,?,47.0,?,7.5%
CSc1nc(N)nc2c1ncn2C1OC(CO)CC1O (stereo unspecified),-3.9%,?,.,-8.9,?,0.2%
COC(=O)c1ccc2nc(-c3ccc(C#N)cc3)c(Cc3cccc(F)c3)n2c1,-14.7%,18.4µM*,.,3.4,14.6µM*,-8.6%

# Screens: PubChem BioAssay, National Center for Advancing Translational Sciences (NCATS)
